Test results published in PubChem BioAssay (Tox21).
Inconclusive results are not listed. Where a call stands in place of a potency, no number is given. The source made the active and inactive calls. The call rests on the fitted dose curve.

Target: Beta-2 adrenergic receptor (Homo sapiens) (UniProt P07550)
Test: Adrenergic beta2 receptor (ADRB2) small molecule agonists, cell-based qHTS assay (AID 1963593);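 further: CHO cells stably overexpressing human ADRB2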
Conditions: CHO-ADRB2 cells, cAMP HTRF, 30 min; series mostly up to 92.4 µM
Method in brief: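 CHO cells stably over-expressing ADRB2 were plated overnight at 37C, then dosed with compounds plus a stimulation mix containing 100uM IBMX and 25uM Ro-20-1724 for 0.5hr at room temperature. cAMP was measured by HTRF competition, 1hr.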

Chain of Beta-2 adrenergic receptor (Homo sapiens) (P07550 whole entry, looked up): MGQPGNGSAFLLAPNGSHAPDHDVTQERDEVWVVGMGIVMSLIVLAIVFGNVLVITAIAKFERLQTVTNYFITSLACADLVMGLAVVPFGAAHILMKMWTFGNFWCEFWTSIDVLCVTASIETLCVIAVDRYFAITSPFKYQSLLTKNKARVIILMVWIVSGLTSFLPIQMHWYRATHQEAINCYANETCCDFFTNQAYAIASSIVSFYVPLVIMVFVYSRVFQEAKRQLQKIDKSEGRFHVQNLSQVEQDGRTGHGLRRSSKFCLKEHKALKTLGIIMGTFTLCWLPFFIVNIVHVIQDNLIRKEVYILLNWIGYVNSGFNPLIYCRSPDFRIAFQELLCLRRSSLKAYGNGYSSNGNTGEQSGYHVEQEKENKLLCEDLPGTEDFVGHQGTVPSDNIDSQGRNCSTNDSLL

Row | SMILES | Potency
1 | O=C(O)Cc1cccc2ccccc12 | inactive
2 | CC(=O)OC(C)(C)C1CC=C(C)CC1 (stereo unspecified) | inactive
3 | COCC(C)O (stereo unspecified) | inactive
4 | O=S(=O)(O)c1ccc2ccccc2c1 | inactive
5 | CC(=O)CC(=O)N(C)C | inactive
6 | COc1ccc(Nc2ccccc2)c(C)c1 | inactive
7 | CC(C)Cc1ccccc1 | inactive
8 | CCc1cccc(O)c1 | inactive
9 | CC1COC(=O)O1 (stereo unspecified) | inactive
10 | CCc1cccc(CC)c1N | inactive
11 | NS(=O)(=O)O | inactive
12 | Cc1ncc([N+](=O)[O-])n1C | inactive
13 | NC(N)=S | inactive
14 | CCC(=O)O | inactive
15 | CC(=O)Nc1ccc(CC(=O)O)cc1 | inactive
16 | c1ccncc1 | inactive
17 | CC(=O)OC/C=C(\C)CCC=C(C)C | inactive
18 | Cc1ccc(O)c(-n2nc3ccccc3n2)c1 | inactive
19 | C=CC(C)CCCC(C)(C)O (stereo unspecified) | inactive
20 | O=[N+]([O-])c1ccccc1C(F)(F)F | inactive
21 | CC(C)(C)C1CCC(O)CC1 (stereo unspecified) | inactive

Row | SMILES | Potency
22 | CCCCCCCCCCN | inactive
23 | C=CC(C)(C)C | inactive
24 | CC(C)c1ccc(C(C)C)cc1 | inactive
25 | CC/C=C(\C(=O)N[C@@H]1C(=O)N2C(C(=O)OCOC(=O)C(C)(C)C)=C(COC(N)=O)CS[C@H]12)c1csc(N)n1 | inactive
26 | CCC(C)(O)CCCC(C)C (stereo unspecified) | inactive
27 | Cc1ccc(Cl)cc1 | inactive
28 | CC(=O)N[C@@H](CS)C(=O)O | inactive
29 | Nc1ccn([C@H]2CC[C@@H](CO)O2)c(=O)n1 | inactive
30 | CCCCCNCCCCC | inactive
31 | C1N2CN3CN1CN(C2)C3 | inactive
32 | CC1(C)S[C@@H]2[C@H](NC(=O)COc3ccccc3)C(=O)N2[C@H]1C(=O)O | inactive
33 | CC(=O)OCCC(C)C | inactive
34 | C=Cc1cccc(C)c1 | inactive
35 | C=CC(=O)OCCCCCCCC(C)C | inactive
36 | OCCCc1ccccc1 | inactive
37 | COCCOCCOCCO | inactive
38 | OCCOCCOCCOCCO | inactive
39 | CC1(C)O[C@@H]2[C@@H](CO[C@@]3(COS(N)(=O)=O)OC(C)(C)O[C@@H]23)O1 | inactive
40 | O=CCc1ccccc1 | inactive
41 | CCCCNC(N)=O | inactive
42 | CCCCCC(=O)O | inactive

Row | SMILES | Potency
43 | O=C=NCCCCCCN=C=O | inactive
44 | COC(=O)c1ccccc1 | inactive
45 | CCO[Si](CCCN)(OCC)OCC | inactive
46 | Cc1ccc(O)cc1 | inactive
47 | COc1ccc([C@@H]2CC(=O)c3c(O)cc(O[C@@H]4O[C@H](CO[C@@H]5O[C@@H](C)[C@H](O)[C@@H](O)[C@H]5O)[C@@H](O)[C@H](O)[C@H]4O)cc3O2)cc1OC | inactive
48 | COCC(=O)O | inactive
49 | CCCCCCCCCCCCc1ccccc1 | inactive
50 | C=C(C)C(=O)OCC(C)C | inactive
51 | CCN1CCCC1=O | inactive
52 | O=C(O)CC(O)C(=O)O (stereo unspecified) | inactive
53 | Brc1nc2ccccc2s1 | inactive
54 | Cc1ncc(CO)c(CO)c1O | inactive
55 | O=Cc1ccc(CO)o1 | inactive
56 | C=C(C)C(=O)O[C@H]1C[C@@H]2CC[C@@]1(C)C2(C)C | inactive
57 | CC/C(C)=N/O | inactive
58 | CCCCCCCC(=O)OCC(COC(=O)CCCCCCC)OC(=O)CCCCCCC | inactive
59 | CCc1ccccc1CC | inactive
60 | COC(=O)c1ccc(C=O)cc1 | inactive
61 | C1COCCN1 | inactive
62 | C[Si](C)(C)O[Si](C)(C)C | inactive
63 | CC(=O)C1=C(C)[C@@H]2C[C@@]3(C1)[C@H](C)CC[C@H]3C2(C)C | inactive

Row | SMILES | Potency
64 | Cc1cc(C)c(O)c(C)c1 | inactive
65 | O=C1C(c2[nH]c3ccccc3c2O)=Nc2ccccc21 | inactive
66 | OC1CCCCC1 | inactive
67 | Nc1ccccc1[N+](=O)[O-] | inactive
68 | CC(O)CN(CCN(CC(C)O)CC(C)O)CC(C)O (stereo unspecified) | inactive
69 | CCCCC(CC)COC(=O)c1ccc(C(=O)OCC(CC)CCCC)cc1 (stereo unspecified) | inactive
70 | COC(=O)C1CCC(C(=O)OC)CC1 (stereo unspecified) | inactive
71 | c1ccc2[nH]cnc2c1 | inactive
72 | CCCCCCCCCCCCCC[N+](C)(C)Cc1ccccc1 | inactive
73 | O=C(O)c1cccc([N+](=O)[O-])c1 | inactive
74 | O=C(O)c1ccc(S(=O)(=O)N(Cl)Cl)cc1 | inactive
75 | Cc1ccc2ncccc2c1 | inactive
76 | CCCC(C)=O | inactive
77 | c1cc(-c2ccncc2)ccn1 | inactive
78 | Cc1ccc2c(c1)C(=O)OC2=O | inactive
79 | N[C@@H](Cc1cc(I)c(Oc2cc(I)c(O)c(I)c2)c(I)c1)C(=O)O | inactive
80 | CCCCCCCCO | inactive
81 | COC(C)COC(C)COC(C)CO (stereo unspecified) | inactive
